# Activity calls are given as the source filed them.
# Key:
# [1] = compound effects on lung adenocarcinoma cell viability – A549, calcein-AM fluorescence, 48 h, basal, profiling panel (AID 1162); conditions: higher = more signal
# [2] = compound effects on differentiated 3T3-L1 adipocyte viability – cell-based, 3T3-L1 adipocytes, calcein-AM fluorescence, 48 h, basal, profiling panel (AID 1163); conditions: 3T3-L1 adipocytes viability, higher = more signal
# [3] = compound effects on hepatocellular carcinoma cell viability – HepG2, calcein-AM fluorescence, 48 h, basal, profiling panel (AID 1164); conditions: higher = more signal
# [4] = compound effects on multiple myeloma cell viability – MM1S, calcein-AM fluorescence, 48 h, basal, profiling panel (AID 1165); conditions: higher = more signal
# [5] = calcein-AM signal in unstimulated myeloma cells – cell-based, calcein-AM fluorescence, 48 h, PK04 Diversity Set, profiling panel (AID 1166); conditions: RPMI8226 myeloma viability, higher = more signal;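 further: cells grown under basal conditions without added stimulus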
# [6] = JC-1 mitochondrial signal, unstimulated HepG2 cells – cell-based, JC-1 fluorescence, 24 h, 100 nL compound, profiling panel (AID 1167); conditions: HepG2 mitochondrial potential, higher = more signal
# [7] = JC-1 mitochondrial signal, unstimulated adipocytes – cell-based, JC-1 fluorescence, 3T3-L1 adipocytes, 24 h, 100 nL compound, profiling panel (AID 1168); conditions: JC-1 mitochondrial fluorescence, higher = more signal, called active from +8 up or from −8 down
# [8] = JC-1 mitochondrial signal, unstimulated myeloma cells – cell-based, JC-1 fluorescence, RPMI8226, 24 h, 100 nL compound, profiling panel (AID 1169); conditions: JC-1 mitochondrial potential fluorescence, higher = more signal
# [9] = JC-1 mitochondrial signal, unstimulated MM1S myeloma – cell-based, JC-1 fluorescence, 24 h, 100 nL compound, profiling panel (AID 1170); conditions: MM1S mitochondrial potential, higher = more signal
# [10] = resazurin metabolic signal in A549 cells – cell-based, resazurin fluorescence, 24 h, PK04 Diversity Set, profiling panel (AID 1171); conditions: A549 viability, higher = more signal, called active from +8 up or from −8 down
# Further: test concentration not given here.
Compound,z-score [1],z-score [2],z-score [3],z-score [4],z-score [5],z-score [6],z-score [7],z-score [8],z-score [9],z-score [10]
O=C1[C@H]2[C@H]3[C@H](O)[C@H](O)CC(=NOCc4ccccc4)[C@@H]3CC[C@H]2C(=O)N1c1cccc(Oc2ccccc2)c1,0.794,-0.746,-0.505,0.213,0.3,-0.231,-0.145 (inactive),0.542,-1.68,-0.227 (inactive)
CCOC(=O)[C@H](Cc1ccccc1)NC(=O)CCC1CC(OC(=O)NCc2ccc3c(c2)OCO3)CC2(CCCC(COC(=O)NCCOc3ccccc3)O2)O1 (stereo not given in full),-0.794,-0.317,0.184,0.322,0.0039,2.45,0.808 (inactive),-0.0508,-1.17,0.198 (inactive)
COC(=O)CC=C[C@@H](C)[C@@H](C=NOC(C)CN1CCCCc2nc(C)c(C)cc21)OC (stereo not given in full),-0.165,-0.213,-0.0272,-1.74,-0.444,-0.254,-0.142 (inactive),-0.497,0.444,0.0399 (inactive)
CCOC(=O)NN=C1C[C@@H](O)[C@@H](O)[C@@H]2[C@@H]3C(=O)N(c4ccc(F)cc4F)C(=O)[C@@H]3CC[C@H]12,-0.999,1.01,-0.925,0.593,-0.895,1.11,-0.734 (inactive),0.14,-0.354,0.745 (inactive)
CC(=O)OC[C@H]1O[C@H](CC=NOC(C)CN2CCCc3nc(C)c(C)cc32)C=C[C@@H]1OC(C)=O (stereo not given in full),-0.234,0.114,-0.806,-2.94,-0.639,-0.706,0.264 (inactive),-0.131,-0.188,-0.135 (inactive)
Cc1ccc(S(=O)(=O)N[C@@H]2COC(=O)CC=C[C@@H](C)[C@H](NS(=O)(=O)c3ccc(C)cc3)COC(=O)[C@H](C)NC(=O)CC=C[C@H]2C)cc1,0.697,-0.0454,0.428,-0.987,0.158,0.209,0.099 (inactive),0.389,1.03,-0.395 (inactive)
CON=C1c2cc(OC)ccc2O[C@H](c2cccc(OC)c2)[C@H]1O,0.744,0.448,-0.743,-0.416,0.53,0.181,-0.672 (inactive),-0.0443,1.39,-0.124 (inactive)
CC(C)CON=C1[C@H]2CCn3c(=O)n(C)c(=O)n3[C@H]2[C@H](O)[C@@H]2O[C@H]12,0.543,0.632,0.361,0.191,-0.441,-0.383,-0.444 (inactive),-0.581,0.0994,-0.143 (inactive)
CCN1C(=O)[C@H]2[C@H]3[C@H](O)[C@H](O)CC(=NO[C@@H](C)c4cc(-c5c(C)cc(C)cc5C)no4)[C@@H]3CC[C@H]2C1=O,0.165,0.335,-0.401,-0.807,-1.14,-1.38,-3.4 (inactive),0.473,-0.176,0.296 (inactive)
C=CC[C@@H]1C=C[C@H](ON=CC[C@@H]2C=C[C@H](OC(C)=O)[C@@H](COC(C)=O)O2)[C@@H](CO)O1,0.452,-0.5,0.347,0.114,-0.445,0.169,-0.01 (inactive),-0.131,-0.838,-0.286 (inactive)
O=C1C=C[C@@H](O)[C@@H]2[C@@H]3C(=O)N(Cc4ccc5c(c4)OCO5)C(=O)[C@@H]3CC[C@@H]12,-0.0516,0.493,0.0311,-0.186,0.0706,-0.214,-0.0146 (inactive),0.0398,0.652,-0.701 (inactive)
C[C@@H](c1ccccc1)N1C(=O)[C@H]2[C@H]3[C@H](O)[C@H](O)CC(=NOC[C@@H](O)COCc4ccco4)[C@H]3CC[C@H]2C1=O,-0.428,0.565,-0.187,0.352,-1.83,-0.137,-0.387 (inactive),-0.84,-0.0829,-0.268 (inactive)
COC(=O)[C@H](C)NC(=O)CCC1CC(OC(=O)NCc2ccc3c(c2)OCO3)CC2(CCCC(COC(=O)NCCCN3CCCC3=O)O2)O1 (stereo not given in full),-0.516,-0.232,-1.09,-0.375,-0.322,-0.815,-0.019 (inactive),-0.838,0.224,0.468 (inactive)
CCOC(=O)[C@H](Cc1ccccc1)NC(=O)CCC1CC(OC(=O)NCCc2ccc(F)cc2)CC2(CCCC(COC(=O)NCCC(C)C)O2)O1 (stereo not given in full),1.28,-0.567,0.368,0.243,-0.364,0.362,0.232 (inactive),-0.353,-0.941,1.87 (inactive)
C=CC[C@@H]1C=C[C@H](ON=C(C)CCN2CCCc3nc(C)c(C)cc32)[C@@H](CO)O1,0.226,-0.0137,0.0526,-2.03,-1.06,-0.276,0.0489 (inactive),-0.989,-0.455,-0.246 (inactive)
CCCNC(=O)OC[C@H]1O[C@H](CCON=C2c3cc(OC)ccc3O[C@H](c3cccc(OC)c3)[C@H]2O)C=C[C@@H]1Oc1ccc(OC)cc1,0.111,0.752,-0.0825,-0.187,-0.572,1.38,-1.49 (inactive),0.0694,-0.0229,0.409 (inactive)
O=C(NN=C1C[C@@H](O)[C@@H](O)[C@@H]2[C@@H]3C(=O)N(Cc4ccccc4)C(=O)[C@@H]3CC[C@H]12)OCc1ccccc1,0.614,0.52,-0.604,0.881,-0.256,0.846,0.415 (inactive),-0.415,-0.427,0.288 (inactive)
CCc1cc2c(nc1CC)CCN(CCC(C)=NOC[C@@H](C)[C@H](OCc1ccccc1)C(C)C)C2,1.58,0.546,1.43,-2,-0.584,2,1 (inactive),0.278,0.486,-0.445 (inactive)
COc1ccc(O[C@H]2C=C[C@@H](c3ccccc3)O[C@@H]2CO)cc1,0.109,0.0705,-0.27,-0.307,-0.0698,0.194,-0.637 (inactive),0.362,-0.42,-0.521 (inactive)
CCOC(=O)[C@H](Cc1ccccc1)NC(=O)CCC1CC(OC(=O)NCc2cccc3ccccc23)CC2(CCCC(COC(=O)NCCc3ccc(Cl)cc3)O2)O1 (stereo not given in full),0.893,0.595,-0.397,0.248,0.859,-0.114,0.237 (inactive),-0.185,-0.401,0.895 (inactive)
CCOC(=O)[C@H](Cc1ccccc1)NC(=O)CCC1CC(OC(=O)NCc2cccc3ccccc23)CC2(CCCC(COC(=O)NCc3ccc4c(c3)OCO4)O2)O1 (stereo not given in full),0.664,-0.171,0.78,0.505,-1.48,0.561,0.953 (inactive),-0.675,-0.239,-0.269 (inactive)
C[C@H]1CC[C@H]2C(=O)OC(COc3ccc(C(C)(C)C)cc3)CN2[C@@H]1c1ccc(Br)cc1 (stereo not given in full),2.19,0.193,0.349,0.793,0.253,0.745,-0.414 (inactive),0.566,0.855,0.479 (inactive)
CC(C)CN1CCc2nc(-c3ccccc3)c3c(c2C1)CO[C@@H](C)C3,1.2,-0.274,0.0114,0.639,-0.409,0.462,0.0658 (inactive),-0.0878,0.708,-0.139 (inactive)
CC(C)[C@@H](OCc1ccccc1)[C@H](C)CON=C1[C@H]2CCn3c(=O)n(-c4ccccc4)c(=O)n3[C@H]2[C@H](O)[C@@H]2O[C@H]12,-0.27,-0.104,-1.31,-2.72,-2.22,-2.12,0.197 (inactive),-0.654,-0.375,-1 (inactive)
COC(=O)[C@H](C)NC(=O)CCC1CC(OC(=O)NCc2ccc3c(c2)OCO3)CC2(CCCC(COC(=O)NCCC(C)C)O2)O1 (stereo not given in full),-0.121,0.114,-1.19,-3.18,-2.13,-0.523,-0.452 (inactive),-0.253,0.177,0.442 (inactive)
O=C1[C@H]2[C@H]3[C@H](O)[C@H](O)CC(=NOC[C@@H](O)COCc4ccco4)[C@@H]3CC[C@H]2C(=O)N1Cc1ccc2c(c1)OCO2,0.751,0.0548,0.579,0.477,0.677,1.07,0.231 (inactive),0.727,-1.18,0.178 (inactive)
O=C1[C@H]2[C@H]3[C@H](O)[C@H](O)CC(=NOCc4ccccc4)[C@H]3CC[C@H]2C(=O)N1C1CCCCC1,0.519,-0.228,0.734,-0.618,-0.498,-1.3,0.028 (inactive),-0.16,-0.847,-0.329 (inactive)

# Reference: PubChem BioAssay
